Inconclusive results are not listed. Activity calls are given as the source filed them. Rule for the calls, unless noted: active = hit-call score of the fitted dose curve at least 0.9, where 1 is the maximum; inconclusive = response in the unintended direction; inactive = score below 0.9.
Key:
[1] = VALA_TUBIPS_Antagonist_TubuleLength: VALA Sciences human iPS-derived Endothelial Tubule Formation (TUBIPS) Antagonist Assay (AID 2284313)
Summary of the method: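 Tubule length was quantified by high-content imaging of CD31- and nuclear-stained cells, with 0.1% DMSO as neutral and 100 uM suramin as inhibition control. Compounds were applied for 3 days, in 10 ng/ml VEGF, to cultures pre-grown 3 days.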

[2] = VALA_TUBHUV_Antagonist_TubuleLength: VALA Sciences human Umbilical Vein Endothelial Tubule Formation (TUBHUV) Antagonism Assay (AID 2284325)
Experimental: VALA_TUBHUV_Antagonist is a cell-based, multiplexed assay that uses human umbilical vein endothelial cells (HUVEC). Measurements were taken 72 hours after chemical dosing in a 96-well plate.VALA_TUBHUV_Antagonist_TubuleLength is the one of two assay components measured from the VALA_TUBHUV_Antagonist assay. It is designed to make measurements of tubulogenesis, a form of morphology reporter, as detected with fluorescence intensity signals by HCS Fluorescent Imaging technology. This VALA_TUBHUV_Antagonist assay was designed to detect chemical suppression of tubulogenesis, i.e. antagonism.Data from the assay component VALA_TUBHUV_Antagonist_TubuleLength was analyzed at the endpoint, VALA_TUBHUV_Antagonist_TubuleLength, in the positive analysis fitting direction relative to DMSO as the negative control and baseline of activity. Using a type of morphology reporter, loss-of-signal activity can be used to understand developmental effects. To generalize the intended target to other relatable targets, this assay endpoint is annotated to the neurodevelopment intended target family, where the subfamily is tubulogenesis.
This HUVEC-HDF assay was designed to detect chemical suppression of tubulogenesis, i.e. antagonism. […]

[3] = VALA_MIGHUV2_CellCount: Viability Assessment in the VALA Sciences human Umbilical Vein Endothelial Cell Migration (MIGHUV) Assay, Area of Scratch Wound after Recovery (AID 2284314)
Summary of the method: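 Viability read-out: Hoechst-stained nuclei counted by fluorescence imaging after a 24 h recovery period in fixed, scratched HUVEC plates. Compound was dosed within 30 min of scratching at six concentrations (triplicate); DMSO at 0.1 % served as baseline.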

[4] = VALA_MIGHUV2_Bcatenin: VALA Sciences human Umbilical Vein Endothelial Cell Migration (MIGHUV) Assay, Nuclear Translocation of beta-Catenin after Recovery (AID 2284315)
Summary of the method: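 Nuclear beta-catenin imaged by immunofluorescence with Hoechst counterstain in fixed HUVEC, 24 h after scratch wounding and chemical addition. Six-point concentration-response in triplicate; activity scored as signal increase over 0.1% DMSO vehicle.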

[5] = VALA_MIGHUV1_ScratchOnly_CellCount: Viability Assessment in the VALA Sciences human Umbilical Vein Endothelial Cell Migration (MIGHUV) Assay, Scratch Wound Inhibited Recovery (AID 2284327)
Summary of the method: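 Hoechst-stained nuclei in the scratch wound were counted by high-content imaging after a 24 h recovery period. Scratched HUVEC monolayers received 6-point concentration series, triplicate, in 0.1% DMSO, fit against DMSO.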

[6] = IUF_NPC1_cytotoxicity_72hr: Cytotoxicity Assessment at 72 hours in the Leibniz Research Institute for Environmental Medicine (IUF) Neural Progenitor Cell Proliferation Assay (NPC1) (AID 2284332);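 note: rising LDH signal means more cytotoxicity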
Summary of the method: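 LDH in supernatant, resazurin→resorufin fluorescence (RFU), 72 h exposure, no re-dosing. Cells: primary hNPC spheres, one per well, EGF+FGF medium, 37C/5% CO2, pH 7.2-7.6. Fit: positive direction vs baseline and dynamic range.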

[7] = tested on: IYD (gene 389434); assay: CCTE_GLTED_hIYD: CCTE's human Iodotyrosine Deiodinase (xIYD) Inhibition Assay, Great Lakes Toxicology and Ecology Division (GLTED) Lab (AID 2284317);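 note: cell-free human IYD enzyme made in baculovirus insect cells; iodide freed from monoiodotyrosine measured by cerium arsenite color change at 420 nm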
Summary of the method: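 Cell-free; baculovirus/insect-cell hIYD + MIT substrate + chemical, 3 h. Dowex column cleanup, then Ce4+/As3+ Sandell-Kolthoff read at A420 nm. Triplicate plates; normalized to 3-nitro-L-tyrosine (positive) and DMSO/NaOH (solvent).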

[8] = tested on: TTR (gene 7276); assay: CCTE_GLTED_hTTR_0.5uM: CCTE's human Transthyretin (hTTR) Inhibition Assay, with 0.5uM TTR, Great Lakes Toxicology and Ecology Division (GLTED) Lab (AID 2284320; active = hit-call score of the fitted dose curve at least 0.9, where 1 is the maximum; inactive = score below 0.9)
Summary of the method: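 Probe (ANSA) displacement from 0.5 uM human transthyretin was followed by fluorescence (ex 380, em 475) after a 2 h incubation with chemical. Activity was scored as signal loss and fitted positively relative to DMSO.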

CCCC(CCC)C(=O)O
outcome [1]: inactive
outcome [2]: inactive

CCCCCCCCCC
outcome [3]: inactive
outcome [4]: inactive
outcome [5]: inactive

Cn1cc[nH]c1=S
outcome [3]: inactive
outcome [5]: inactive
outcome [6]: inactive

NC(=O)NN=Cc1ccc([N+](=O)[O-])o1
AC50 [7]: 74.4 µM (active)

CCCCCCCCCCCCCCCCOS(=O)(=O)O
AC50 [7]: 32.7 µM (active)

O=S(=O)(O)CCC(F)(F)C(F)(F)C(F)(F)C(F)(F)C(F)(F)C(F)(F)F
AC50 [8]: 5.35 µM (active)

FC(F)=C(F)C(F)(F)C(F)(F)C(F)(F)C(F)(F)C(F)(F)C(F)(F)F
AC50 [8]: 62.1 µM (active)

Nc1ccn([C@@H]2O[C@H](CO)[C@@H](O)[C@@H]2O)c(=O)n1
outcome [6]: inactive
